Shown is part of a subset that was picked to be rich in hits.
Pf Dd2 growth: qHTS Primary assay for Inhibitors of Plasmodium falciparum Dd2 growth in vitro; P. falciparum Dd2 growth, SYBR Green, 72 h; Potency, µM (series often up to 28.9 µM), most hits filed as inhibitors; actives 4.3% (n = 120,000); active = well fitted inhibition curve with a large enough effect; note: nearly all actives have a fitted effect of over 65% in size
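Readout: SYBR Green fluorescence, 485 nm excitation, 535 nm emission, after ~16 h lysis at 37C. Before that, Dd2-infected red cells (2.5% hematocrit) grew 72 h with compound, 29 uM top final concentration.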
Each line names hits and unclear results; the compound was inactive in the other large screens.

Cc1ccc(C(=O)c2oc3ccccc3c2NC(=O)COc2ccc(Cl)c(C)c2)cc1	none
O=C(Cn1c(-c2cccs2)cc2ccccc21)NCCCN1CCN(c2ccc(F)cc2)CC1	Pf Dd2 growth 10µM
CC(C)(C)CC(=O)NC1CCN(c2cnn(Cc3ccccc3)c(=O)c2)CC1	none
CS(=O)(=O)N1CCC(C2CCN(Cc3ccc(Br)o3)C2)CC1 (stereo unspecified)	Pf Dd2 growth 4.47µM
Cc1c(Cl)cccc1-c1ccc(/C=C(\C#N)c2nc3ccccc3[nH]2)o1	none
COc1ccc(C2Cn3nnc(C(=O)N4CCC(C(=O)NCc5ccc(F)cc5)CC4)c3CO2)cc1 (stereo unspecified)	none
NC(=O)CN1CCC(C(=O)NCc2cn3cccnc3n2)CC1	none
Cc1cccc(Nc2c3c(nc4nncn24)CCC3)c1	none
C[S+](=O)([O-])CCn1ncc2cc(OCc3cccc(-c4ccccc4O)c3)ccc21	Pf Dd2 growth 7.94µM
COc1ccc(-c2cc(N3CCCC(NC(=O)c4ccccc4)C3)n[nH]2)cc1 (stereo unspecified)	none
Cc1cccc(-n2ncc(C(=O)Nc3ccc4c(c3)OCO4)c2C2CCN(C(=O)OC(C)(C)C)CC2)c1	Pf Dd2 growth 10µM
CCOc1cc(=O)n2c(c1C(=O)NC1CCCCCC1)CCCC2	none
O=C1NCCCCCCN(C(=O)Nc2ccccc2)[C@H]2CCCC[C@@H]12	none
COc1ccccc1CC(=O)N1CCCc2ncc(C(=O)N3CCC(OC)CC3)cc21	none
COc1cc(OC)cc(N2C(=O)N(CC(=O)c3ccc(F)cc3)c3ccccc3S2(=O)=O)c1	Pf Dd2 growth 8.91µM
Cc1noc([C@@H]2C[C@H](NC(=O)c3ccc(C#N)cc3)CN2C)n1	none
C[C@@H](NC(=O)c1ccc(F)cc1)c1onc(-c2ccccc2)c1C(=O)O	none
Cc1ccc(Cl)cc1N1CCN(C(=O)CCS(=O)(=O)c2cc(Br)cc3c2N(C(=O)C2CC2)CC3)CC1	Pf Dd2 growth 10µM
CC(C)CNC(=O)c1ccc2c(c1)NC(C)(COCC1CC1)CO2 (stereo unspecified)	none
O=C(CN1C(=O)CCC1=O)N1CCC(CCOc2ccccc2F)C1 (stereo unspecified)	none
CCOCCCNc1nc2cc(OC)c(OC)cc2c2nc(-c3ccccc3)nn12	Pf Dd2 growth 0.28µM
Cc1cc(Cn2cc3c4c(cccc42)[C@H](CC(C)C)N[C@H](C(=O)NC2CCC2)C3)no1	none
CCc1ccc(-n2c(=O)c3c4c(sc3n(CC(=O)c3ccc(Br)cc3)c2=O)CCC4)cc1	none
COc1ccccc1C(=O)NC[C@@H]1C=C(C)[C@H](CC(=O)NCc2ccccn2)C[C@H]1C(C)C	none
COCCN1CCNc2nc(COc3ccc(Oc4ccccc4)cc3)n(Cc3ccccc3)c2C1=O	none
COc1ccc(OC)c([C@@H]2Nc3ccc(C(=O)O)cc3[C@@H]3C=CC[C@@H]32)c1	none
COc1ccc(OC)c(NC(=O)CSc2ccc(-c3sc(C)nc3C)nn2)c1	none
Cc1ccc(-n2ncc3c(NC4CCCCCC4)ncnc32)cc1Cl	none
CCOCC(=O)N1CCC(Cc2ccc(C(=O)N(C)C)cc2)CC1	none
COc1ccccc1-c1nc(C(=O)NC2CC2)n2ccncc12	none
Cc1noc(-c2nc(-c3ccc(Cl)c(F)c3)no2)n1	none
CCCCCN1C(C(=O)c2ccccc2)=C(NC(C)=O)c2ccccc2S1(=O)=O	none
Cc1ccc(-c2n[nH]c3c2C(c2cccc(O)c2)N(c2ccc(C(=O)O)cc2)C3=O)cc1 (stereo unspecified)	none
COc1cccc(NC(=O)c2c(C)nn(-c3cccc(C)c3)c2-n2cccc2)c1	none
COc1cccc(N2C(=O)NC(=NC3CCCCC3)C23CCCN([S+](=O)([O-])c2cccc(C(F)(F)F)c2)C3)c1 (stereo unspecified)	Pf Dd2 growth 13µM
COCC(=O)N1CCN(C(=O)Nc2ccccc2)C[C@H]1C(=O)N[C@H](Cc1c[nH]c2ccccc12)C(N)=O	none
CCC(=O)N1CCc2cc(Br)cc(S(=O)(=O)CCC(=O)N3CCN(c4cc(C)ccc4C)CC3)c21	none
Cc1ccc(Cn2cnc3nc4c(cc3c2=O)CCCC4)cc1	none
O=C(Nc1ccc(F)cc1)c1cc(-c2ccc[nH]2)n[nH]1	none
Cc1ccc(-c2nnc([C@H]3CCN(Cc4ncc[nH]4)C3)o2)cc1	none
CC(=O)N1CCC(N2C(=O)C3(CCCC3)C2c2scnc2C)CC1 (stereo unspecified)	none
O[C@@H]1CO[C@H]2[C@@H]1OC[C@@H]2n1nnnc1Sc1ccccc1	none
CCOc1ccccc1NS(=O)(=O)c1c(-c2ccc(C)cc2)csc1C(=O)OC	Pf Dd2 growth 10µM
CS(=O)(=O)N1CCC(OC2CCN(C(=O)NC3CCCCC3)CC2)CC1	none
CN(Cc1ccc(CN2CCCC(O)(CO)C2)o1)S(C)(=O)=O (stereo unspecified)	none
O=c1c2c(CO)c(-c3ccccc3)nn2ccn1Cc1ccccc1	none
CCCCc1nn(CC(=O)N(C)Cc2ccc(C)o2)c(=O)n1CC	none
O=C(c1ccc2c(c1)N(Cc1ccccc1F)C(=O)c1ccccc1S2=O)N1CCOCC1 (stereo unspecified)	none
CCN(CC)C(=O)[C@@H]1CCC[C@@H](NC(=O)c2ccc3c(c2)OCO3)CN(C)C(=O)C1	none
O=C(N[C@@H]1COCC[C@@H]1OCc1cscn1)c1ccc2c(c1)CCO2	none
Cc1cccc(OCC(=O)Nc2c(C(=O)N3CCN(c4ccccc4)CC3)oc3ccccc23)c1	Pf Dd2 growth 11µM
Cc1nc2ccccn2c1C(=O)NC(C)c1cnn(-c2ccccn2)c1C (stereo unspecified)	none
COc1ccc(-c2ccc3c(c2)C(=O)N2CC[C@H](NS(=O)(=O)c4cccs4)[C@H]2C(=O)N3)cc1	Pf Dd2 growth 11µM
COc1ccc(C(=O)Nc2ccc3nc4c(c(Nc5ccc(OC)c(OC)c5)c3c2)CCCC4)c(OC)c1	none
CCS(=O)(=O)N1CCCCCCNC(=O)[C@@H]2C[C@@H](C(=O)N3CCc4ccccc4C3)C[C@@H]21	none
COc1ccccc1NC(=O)COc1cccc(-c2nnc3n2CCCC3)c1	Pf Dd2 growth 0.63µM
COc1ccccc1CCC(=O)N1CC(c2noc(-c3ccccc3)n2)C1	none
O=C(NC1CCN(c2cc(-c3ccccc3)[nH]n2)C1)c1ccc(F)c(F)c1 (stereo unspecified)	none
C[S+](=O)([O-])CCn1ncc2cc(OCc3cccc(-c4cncnc4)c3)ccc21	none
Cc1nn2c(c1-c1ccccc1C(C)C)N(C(=O)C1CCOCC1)CCC2	none
NC(=O)Cc1c[nH]c2ncc(-c3ccc(Oc4ccccc4)cc3)cc12	none
CCOC(=O)N1CCc2c(sc3c2c(=O)n(-c2ccc(Cl)cc2)c(=O)n3Cc2cccc(OC)c2)C1	none
O=C(NC1CCN(c2cc(-c3ccc(F)cc3)[nH]n2)C1)c1ccc(Br)cc1 (stereo unspecified)	none
COc1cccc(N2C(=O)NC(=NC3CCCCC3)C23CCN([S+](C)(=O)[O-])C3)c1 (stereo unspecified)	none
CCOC(=O)c1cc(-c2ccccc2)n(CCCC(=O)Nc2ccc(C)cc2Cl)c1C	none
Cc1cc2c(c(=O)n(-c3ccc(F)cc3)c(=O)n2CC(=O)Nc2cc(F)ccc2F)n1C	none
CC(C)NC(=O)N[C@H]1CCN(C(=O)c2cnccn2)[C@@H]1C(=O)N[C@@H](Cc1cccs1)C(N)=O	none
CCc1cn(C[C@H](NC(=O)c2ccco2)C(=O)O)c(=O)[nH]c1=O	none
CCCc1ccccc1OCC(=O)c1ccc2c(c1)N(CC(=O)N1CCOCC1)C(=O)CO2	none
CCn1nc(CC(C)C)cc1C(=O)N1CCN(c2nc(C)cc(C)n2)CC1	none
CC1=C(C(N)=O)C(c2ccc(F)cc2)n2nc(-c3ccc(N(C)C)cc3)nc2N1 (stereo unspecified)	Pf Dd2 growth 10µM
Cc1c(C(=O)OC2CCCCC2)[nH]c2c1C(=O)CC(c1ccccc1)C2 (stereo unspecified)	none
O=C1c2ccccc2-c2onc3c(Br)cc(NC4CCCCC4)c1c23	none

Bioassay records from PubChem.
